# The source made the active and inactive calls.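 The calls were made as follows: active = fold change of 2 or more in glucocerebrosidase protein level on Western blot; inactive = the rest.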
# Target: Lysosomal acid glucosylceramidase (Homo sapiens) (UniProt P04062)
# Experiment: Extended Characterization of Activators of N370S glucocerebrosidase as a Potential Chaperone Treatment of Gaucher Disease: Western Blot
# Conditions: Patient cells, GCase protein level, stronger effect = higher value
# From the text: Glucocerebrosidase (GCase) catalyzes the hydrolysis of beta-glucocerebroside to glucose and ceramide in lysosomes. Mutations in the glucocerebrosidase gene result in Gaucher disease, an autosomal recessive lysosomal storage disorder. Many of the mutations encountered in patients with Gaucher disease are missense alterations that may cause misfolding, decreased stability and/or mistrafficking of this lysosomal protein. […] These inhibitors include iminosugar analogs and other inhibitors that were discovered as part of previous work. However, the enhancement of enzyme activity by the chaperone action of an enzyme inhibitor must be balanced against the direct inhibition of the enzyme. […] In this extended characterization of our probe, we have further characterized the activity of our probe in relevant models. In this Western Blot assay, we examined the effects of compounds to increase GCase activity. NIH Chemical Genomics Center [NCGC] NIH Molecular Libraries Probe Production Centers Network [MLPCN] MLPCN Grant: MH086442 Assay Submitter (PI): Ellen Sidransky, NHGRI
# The cells were plated and exposed to the compounds. Cells were harvested and the cell extracts were subjected to SDS-PAGE and Western blotting procedures to evaluate the extent of upregulation of GCase activity.
# Lysosomal acid glucosylceramidase (Homo sapiens), sequence (P04062 40-536 N409S): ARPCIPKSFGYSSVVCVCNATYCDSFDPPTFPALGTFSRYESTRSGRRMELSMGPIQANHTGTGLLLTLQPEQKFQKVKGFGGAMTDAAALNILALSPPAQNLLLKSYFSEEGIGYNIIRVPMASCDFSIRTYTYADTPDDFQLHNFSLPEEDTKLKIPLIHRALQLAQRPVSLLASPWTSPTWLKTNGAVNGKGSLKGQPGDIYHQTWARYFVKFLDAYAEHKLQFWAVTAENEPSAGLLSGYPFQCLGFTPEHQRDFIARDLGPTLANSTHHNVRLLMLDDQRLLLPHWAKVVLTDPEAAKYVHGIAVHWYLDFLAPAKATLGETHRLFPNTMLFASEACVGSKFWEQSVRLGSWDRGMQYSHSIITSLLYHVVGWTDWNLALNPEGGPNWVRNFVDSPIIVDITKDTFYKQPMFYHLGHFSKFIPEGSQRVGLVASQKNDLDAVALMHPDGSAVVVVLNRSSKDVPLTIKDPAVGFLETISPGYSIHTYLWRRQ
row,Compound,fold change
1,C#Cc1ccc(NC(=O)c2cnn3c(C)cc(C)nc23)cc1,2 (active)

# From PubChem BioAssay AID652096 (National Center for Advancing Translational Sciences (NCATS), 2013)
